ST2 IL33 inh = blocks human ST2 binding to IL-33 | inhibition, % for hits at 17 µM | Q01638 | AlphaLISA ST2-Fc/biotin-IL-33 interaction, 1 h | 78,000 tested, 2.3% active; in the data active = inhibition above about 30%
Target sequence (Q01638 whole entry, looked up): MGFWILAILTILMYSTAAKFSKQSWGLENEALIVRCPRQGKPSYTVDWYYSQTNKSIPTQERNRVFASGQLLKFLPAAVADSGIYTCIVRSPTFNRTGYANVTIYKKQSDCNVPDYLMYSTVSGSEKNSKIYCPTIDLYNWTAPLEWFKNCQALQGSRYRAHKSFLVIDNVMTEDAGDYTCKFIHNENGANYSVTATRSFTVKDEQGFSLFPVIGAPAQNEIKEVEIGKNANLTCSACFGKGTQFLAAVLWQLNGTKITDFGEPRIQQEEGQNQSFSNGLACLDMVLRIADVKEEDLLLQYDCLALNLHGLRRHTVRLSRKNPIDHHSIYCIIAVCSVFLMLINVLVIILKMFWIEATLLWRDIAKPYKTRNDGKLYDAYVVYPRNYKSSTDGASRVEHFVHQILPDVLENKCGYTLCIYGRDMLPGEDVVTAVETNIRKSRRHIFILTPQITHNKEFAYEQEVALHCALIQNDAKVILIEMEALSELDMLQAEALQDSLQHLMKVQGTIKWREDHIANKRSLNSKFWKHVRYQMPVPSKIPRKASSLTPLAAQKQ
Each line names hits and unclear results; the compound was inactive in the other large screens. The full list was thinned out, with hits kept by preference.

O=C(O)c1[nH]c2ccccc2c1CC(=O)N1CCCCC1	none
Cc1ccc(NC(=O)c2ccccc2Br)cc1	none
O=C(NCc1ccccc1)[C@@H]1Cc2nc[nH]c2CN1CC1CC1	none
CCc1ccc(S(=O)(=O)N=C2C=C(Nc3ccc(O)cc3)C(=O)c3ccccc32)cc1	ST2 IL33 inh 91%
O=C(CN(C1CCCCC1)S(=O)(=O)c1ccc(Br)cc1)NC1CC1	none
CC1=C[C@@H](CNC(=O)c2ccc(C#N)cc2)[C@H](C(C)C)C[C@H]1CC(=O)NCc1cccnc1	none
COc1ccc(C(=O)NCC(=O)O)cc1	none
O=c1[nH]c2ccccc2c2oc(-c3ccccc3)nc12	none
O=C1C=C(Nc2cccc(Cl)c2)CC(c2ccccc2)C1 (stereo not drawn)	none
CNC(=O)C(C)N(C)Cc1nnc(CC2CCNCC2)n1-c1ccccc1 (stereo not drawn)	ST2 IL33 inh 30%
COc1ccccc1N1CCN(C(=O)c2ccc3nc4ccc(Cl)cc4c(=O)n3c2)CC1	none
CC(C)(C)S(=O)(=O)c1ccc(N)nc1	none
COc1cc(/C=C2\SC(N3CCCCC3)=NC2=O)cc(OC)c1OC	none
COc1ccc2nc(NC(=O)C3(S(=O)(=O)c4ccc(Cl)cc4)CC3)sc2c1	none
CCN(c1cccc(C)c1)S(=O)(=O)c1cc(Br)cc2c1N(C(C)=O)C(C)C2 (stereo not drawn)	none
Cc1cc(C)n(-c2nc3c(c(=O)n(C)c(=O)n3C)n2Cc2ccc(F)cc2)n1	none
CC(=O)c1c(C)cc(O[C@@H]2O[C@H](CO)[C@@H](O)[C@H](O)[C@H]2O)cc1O	none
CC(C)(CC(=O)O)CC(=O)N[C@H]1CO[C@H]2[C@@H]1OC[C@@H]2Nc1nccc(-c2ccco2)n1	none
Cc1ccc(C(=O)N[C@H]2CO[C@H]3[C@@H]2OC[C@@H]3n2cc(-c3ccccc3)nn2)cc1	none
O=[N+]([O-])c1cccc(Cl)c1N1CCN(c2ccc([N+](=O)[O-])c3cccnc23)CC1	none
CCc1nc(C)c(C(=O)N2CCc3c(nc(C)nc3N(C)C)C2)o1	none
COc1ccc(Nc2cc(C)nc(Nc3ccc(NC(=O)CCCc4ccccc4)cc3)n2)cc1	ST2 IL33 inh 31%
CC(C)c1ccc(C(=O)CSc2ncn[nH]2)cc1	ST2 IL33 inh 30.0%
COc1cccc(NC(=O)c2cc3cc4ccc(OC)cc4nc3o2)c1	ST2 IL33 inh 38.0%
CC1=CCC2CC1C(c1ccc(N(C)C)cc1)OC2(C)C (stereo not drawn)	ST2 IL33 inh 60.0%
O=C(Nc1ccccc1[N+](=O)[O-])c1cccc(S(=O)(=O)N2CCCCC2)c1	ST2 IL33 inh 43.0%
CC(=O)Oc1ccc2c(=O)c(Oc3ccccc3)c(C)oc2c1OC(C)=O	none
O=C(C1CCN(S(=O)(=O)c2cccnc2)CC1)N1CC=C(c2ccccc2)CC1	none
O=C1C(=Cc2cccn2-c2ccc(Br)cc2)C(=O)c2ccccc21	none
C=CCSc1nc2ccccc2n1C(=O)c1ccc2c(c1)OCO2	none
CC(=O)Nc1ccc(S(=O)(=O)N(CC2C(C)C=C(C)CC2C)C2CCCCC2)cc1 (stereo not drawn)	ST2 IL33 inh 32%
CC(C)c1cc(C2CCCN2C(=O)c2cnn3c2CCCC3)no1 (stereo not drawn)	ST2 IL33 inh 32%
CCOc1ccc(N2C(=O)C3C(C2=O)[C@H]2C=C[C@@H]3CC2)cc1 (stereo partly drawn)	none
Cc1ccccc1-n1cc(-c2ccnc(NC3CCNCC3)n2)cn1	none
c1ccc2c(CN3CCOCC3)ccnc2c1	ST2 IL33 inh 40%
CNC(=O)[C@@H]1C[C@H](N)CN1Cc1ccc(CC(C)C)cc1	none
NC(=O)Cc1c[nH]c2cccc(O)c12	ST2 IL33 inh 101%
COc1ccc(N(N)Cc2ccccc2)cc1	ST2 IL33 inh 50%
Cc1c(Cl)c([N+](=O)[O-])cc([N+](=O)[O-])c1N1CCCC1	ST2 IL33 inh 40.0%
O=C(c1ccc2c(c1)C1C=CCC1C(c1cccc([N+](=O)[O-])c1)N2)N1CCCCC1 (stereo not drawn)	ST2 IL33 inh 38%
CC1C2NC(=O)N(c3ccc(F)cc3)C1(C)Oc1ccc(Br)cc12 (stereo not drawn)	none
COc1ccc(N2CCN(Cc3cc(OC)c(O)c([N+](=O)[O-])c3)CC2)cc1	none
COc1nc(F)c(F)c(Oc2ccc(C(C)=O)cc2)c1F	none
COc1ccc(-c2ccc(C3NCCc4[nH]cnc43)cc2)cn1 (stereo not drawn)	none
O=C(CSc1nc(O)c(Cc2ccccc2)c(=O)[nH]1)N1CCCCC1	none
C/C=C(\C)C(=O)NCC1Cc2cccc(-c3cncnc3)c2O1 (stereo not drawn)	none
CCOc1ccc2sc(C=NCCc3ccccn3)c(O)c2c1	none
C=CCNC(=O)C(=O)Nc1ccc(Cl)c(Cl)c1	none
COc1ccc(-c2cc(-c3ccccc3)[nH]c(=O)n2)cc1OC	none
COc1ccc(C=Nc2nc(-c3ccccc3)c(C)s2)cc1OC	none
COc1ccc(/C=c2\sc3nnc(-c4ccccc4Cl)n3c2=O)cc1	none
CCC(c1ccccc1)c1nc(-c2ccncc2)no1 (stereo not drawn)	none
COc1cccc2cc(C(=O)NC(C)=O)c(=Nc3cccc(F)c3)oc12	none
O=[N+]([O-])c1cc(CN2CCOCC2)c(O)c2ncccc12	none
Cc1ccc(C(=O)NC(C)c2ccccc2)c(Cl)c1 (stereo not drawn)	none
O=[N+]([O-])c1cccc(C(=Nc2ccccc2)NO)c1	none
COc1cc(/C=C2/C(=O)N(c3ccc(F)cc3)N=C2C)ccc1OCc1ccccc1	none
C[C@H]1[C@@H]2[C@@H](O)C([C@H](C)C(=O)NCc3cc(F)cc(F)c3)CC[C@@]2(C)CC[C@@H]1NC(=O)c1ccccn1 (stereo partly drawn)	none
CCN(CC)CCNc1c2c(c(C#N)c3nc4ccccc4n13)CCC2	none
COc1ccc2nc3oc(C(=O)Nc4cc(Cl)ccc4OC)cc3cc2c1	none
COc1ccc(N=Cc2ccc(Br)c([N+](=O)[O-])c2)cc1	ST2 IL33 inh 38%
Cc1cc(-c2c(-c3ccccc3)ncn2CCO)c(C)n1Cc1cccnc1	none
O=S(=O)(O)c1ccc(Nc2ccccc2)cc1	none
COc1ccc(S(=O)(=O)Nc2ccc3oc(=O)sc3c2)cc1	none
COc1cc(C)c(Cl)cc1S(=O)(=O)N1CCN(c2nc(C)cc(Nc3ccc(C)cc3)n2)CC1	none
O=C(CC1COCCN1)NCCn1nc(-c2ccccc2)ccc1=O (stereo not drawn)	none
COc1ccc2cc3cc(C(=O)Nc4cccc(Cl)c4)oc3nc2c1	ST2 IL33 inh 36.0%
Cc1cccc(CCNc2nc3c(c(=O)n(C)c(=O)n3C)n2C)c1	none
CSc1nnc(CC2CCN(C(=O)CN(C)Cc3cccnc3)CC2)n1C	none
O=C(c1ccc(F)c(F)c1)n1nnc2ccccc21	none
Cc1ccc(O)c(C=Nc2ccc(Br)c3cccnc23)c1	ST2 IL33 inh 97.0%
COc1ccc2cc(C(N)=O)c(=Nc3ccc(C)cc3)oc2c1	none
COc1ccc(C[C@@H]2NC(=O)[C@@H]3C[C@@H](NC(=O)Nc4cccc(SC)c4)CCN3C2=O)cc1	ST2 IL33 inh 33%
CC(=O)N1N=C(c2ccc(C)c(Cl)c2)OC1(C)C	none
CCC(=O)N1CCN(c2ccc(F)cc2[N+](=O)[O-])CC1	none
CC1(C)COC(c2ccc(Cl)cc2)=N1	none
COc1cc(NC(=O)NC[C@H]2O[C@@H](CO)[C@@H](O)[C@H]2N2CCN(c3cccc(C(F)(F)F)c3)CC2)cc(OC)c1	ST2 IL33 inh 86%
CCOc1ccc(NC(=O)Cc2ccccc2)cc1	none
COc1ccc(CN2C(=O)CCC2(C)C(=O)NCCc2ccc(OC)c(OC)c2)c(OC)c1 (stereo not drawn)	none
Cc1cccc(-c2noc(CN(C)C(=O)C(C)(C)NC(=O)c3cccs3)n2)c1	none
O=C(NC[C@H]1O[C@@H](CO)[C@@H](O)[C@H]1N1CCN(c2ccccc2)CC1)c1ccc(C(F)(F)F)cc1	none
Cc1ccc(CN2CCC(CNC(=O)CNC(N)=O)C2)c(C)c1F (stereo not drawn)	none

Source: PubChem
